Results published in PubChem BioAssay (NCI).
About 83,000 compounds went through this panel and 20% of them were active in at least one assay; those are over-represented in the sample as a whole.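 96-well plates, one dose, 48 hours. Percent growth reported; active if below 10.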 Calls of active or inactive are those of the source.

What follows are molecules tested on HCC-2998 colon (assay: NCI-60 one-dose screen, 48 h (100 = growth as untreated, 0 = no growth, -100 = all killed)). Settings: 10 µM unless noted.
For `Cn1c(=O)c2[nH]c(SC/C(=N/O)c3ccc(Br)cc3)nc2n(C)c1=O`, the growth was 16.8% (inactive). For `Cc1c2ncccc2nc2[nH]c3ccc(OCCN(C)C)cc3c12`, the growth was 53.3% (inactive). With `COc1ccc(-c2cc(C(=O)N3N=C(c4ccc(N)cc4)CC3c3ccc(Cl)cc3)c3ccccc3n2)cc1` (stereo not given) the growth was 21.5% (inactive). For `Nc1cc(C(=O)O)cc(-n2c(O)c(C=C3N=c4ccccc4=N3)sc2=S)c1`, the growth was 99.3% (inactive). `CCNC(=O)N1CCc2c(Br)c3c(c(OC)c2C1Cc1ccc(OC)cc1)OCO3` (stereo not given) was tested, and the growth was 71.3% (inactive). With `CCCN(CCSSCCNc1nc(N(C)O)nc(N(C)O)n1)c1nc(N(C)O)nc(N(C)O)n1` the growth was 59.8% (inactive). `COc1cc(C=C2C(=O)NC(=S)NC2=O)cc(CN2CCCC2)c1O` was tested, and the growth was 110% (inactive). With `Cc1cc(C)c2c(c1)N(C)c1ncnc(-n3c(C)nc4cc(C)ccc43)c1CC2C` (stereo not given) the growth was 76.1% (inactive). `COC1/C=C/OC2(C)Oc3c(C)c(O)c4c(O)c(c(/C=N/N(c5ccccc5)c5ccccc5)c(O)c4c3C2=O)NC(=O)C(C)=C/C=C/C(C)C(O)C(C)C(O)C(C)C(OC(C)=O)C1C` (stereo not given) was tested, and the growth was 71.1% (inactive). `CN(C)Cc1cc(C(C)(C)C)cc(Br)c1O` was tested, and the growth was 109% (inactive). With `COC(=O)c1ccc2c(c1)c1c(C)c3cnccc3c(C)c1n2C` the growth was 1.42% (active). `CN(C)CCCn1c2c(c3cnccc3c1=O)C(=O)c1ccccc1-2` was tested, and the growth was 3.98% (active). `CCOC(=O)C/C(=N\Nc1cc(=O)[nH]c2ccc(OC)cc12)C(=O)OCC` was tested, and the growth was 101% (inactive). With `COc1ccc(/C=C(/C(=O)N2CCNCC2)c2cc(OC)c(OC)c(OC)c2)cc1O` the growth was 78.4% (inactive). With `COC(=O)[C@]1(C)CCC[C@]2(C)[C@H]3C[C@@H]4[C@H]5[C@@H]6CC/C(=N\OCC/C(N)=N/O)[C@H]5[C@@]3(CC[C@H]21)CC4(C(C)C)O6` the growth was 90.4% (inactive). For `CC/C(=C(\c1ccc(Cl)cc1)c1ccc(OCCN2CCCCC2)cc1)c1ccc(O)cc1`, the growth was 37.5% (inactive). In the case of `CCN(CC)CCOc1ccc(/C(=C(\C)Cc2ccc(OC)cc2)c2ccc(OC(=O)NCc3ccccc3)cc2)cc1`, the growth is reported as 70.6% (inactive). In the case of `O=[N+]([O-])c1c(O)c(Cl)cc(Cl)c1Cl`, the growth is reported as 96.5% (inactive). `C=CC(=O)Nc1cccc(Oc2nccc(Nc3nnc(-c4ccc(Br)cc4)s3)n2)c1` was tested, and the growth was 114% (inactive). For `O=S(=O)(Nc1ccc2ccccc2c1)c1ccc(-c2cnc(C3CC3)o2)cc1`, the growth was 64.3% (inactive). With `C=CCN=c1sc(-c2ccc3ccccc3c2)cn1NC(=O)c1cc2ccc1CCc1ccc(cc1)CC2` the growth was 89.1% (inactive). `c1cc(OCCN2CCCCCC2)ccc1CNc1ccc2nc(CCC3CCCCC3)[nH]c2c1` was tested, and the growth was -4.87% (active). `CC1=C2CC/C(C)=C/CC[C@]3(C)O[C@H]3CC/C(C)=C/[C@H]2OC1` was tested, and the growth was 99.6% (inactive). `CCOc1ncc([N+](=O)[O-])c(OCC)n1` was tested, and the growth was 99.4% (inactive). For `COc1ccc(C2[C@@H](Cl)C(=O)N2c2cc(OC)c(OC)c(OC)c2)cc1Cl` (stereo not given in full), the growth was 22.8% (inactive). With `CS(=O)(=O)c1ccc(-c2nc3ccccc3n2CC(=O)N/N=C/c2ccccc2)cc1` the growth was 98.9% (inactive). For `CN1CCN(c2ccc(NC3=CC(=O)c4ncncc4C3=O)cc2)CC1`, the growth was -78.2% (active). With `Cn1c(=O)[nH]c(=O)c2nc3c(nc21)-c1ccccc1C3=O` the growth was 101% (inactive). In the case of `O=c1cc(CP(=O)(O)O)c2cc(O)c(-c3ccccc3)cc2o1`, the growth is reported as 102% (inactive). With `O=C1c2cccnc2C(=O)c2c1c(C(=O)OCCc1ccccn1)c1ccccn21` the growth was -70.3% (active). For `Cc1cc(C(=O)CCCC(=O)c2cc(C)c(O)c(C)c2)cc(C)c1O`, the growth was 46% (inactive).

These molecules were tested on KM12 colon in the same assay as above. Settings: 10 µM unless noted.
In the case of `Cn1c(=O)c2[nH]c(SC/C(=N/O)c3ccc(Br)cc3)nc2n(C)c1=O`, the growth is reported as 56.9% (inactive). In the case of `Cc1c2ncccc2nc2[nH]c3ccc(OCCN(C)C)cc3c12`, the growth is reported as 20.9% (inactive). `COc1ccc(-c2cc(C(=O)N3N=C(c4ccc(N)cc4)CC3c3ccc(Cl)cc3)c3ccccc3n2)cc1` (stereo not given) was tested, and the growth was 20.7% (inactive). For `Cc1oc(-c2ccc(Cl)cc2)nc1C1=NN(C(=O)c2ccncc2)C(c2ccccc2)C1` (stereo not given), the growth was 90.6% (inactive). With `Nc1cc(C(=O)O)cc(-n2c(O)c(C=C3N=c4ccccc4=N3)sc2=S)c1` the growth was 103% (inactive). `Nc1ncnc2c1N=C(c1ccc(F)cc1)CC(c1cccc(Nc3ccnc4cc(Cl)ccc34)c1)N2` (stereo not given) was tested, and the growth was 60.9% (inactive). With `CCNC(=O)N1CCc2c(Br)c3c(c(OC)c2C1Cc1ccc(OC)cc1)OCO3` (stereo not given) the growth was 22% (inactive). With `Nc1nc2ccccc2c2c(=O)c3cc(Cl)ccc3sc12` the growth was 12.9% (inactive). For `Cc1ccc(S(=O)(=O)c2nc(-c3ccccc3)oc2SCC(N)=O)cc1`, the growth was 97.9% (inactive). In the case of `CCCN(CCSSCCNc1nc(N(C)O)nc(N(C)O)n1)c1nc(N(C)O)nc(N(C)O)n1`, the growth is reported as 48.2% (inactive). For `COc1cc(C=C2C(=O)NC(=S)NC2=O)cc(CN2CCCC2)c1O`, the growth was 110% (inactive). In the case of `Cc1cc(C)c2c(c1)N(C)c1ncnc(-n3c(C)nc4cc(C)ccc43)c1CC2C` (stereo not given), the growth is reported as 38.7% (inactive). In the case of `COC1/C=C/OC2(C)Oc3c(C)c(O)c4c(O)c(c(/C=N/N(c5ccccc5)c5ccccc5)c(O)c4c3C2=O)NC(=O)C(C)=C/C=C/C(C)C(O)C(C)C(O)C(C)C(OC(C)=O)C1C` (stereo not given), the growth is reported as 55.6% (inactive). With `CN(C)Cc1cc(C(C)(C)C)cc(Br)c1O` the growth was 109% (inactive). `COC(=O)c1ccc2c(c1)c1c(C)c3cnccc3c(C)c1n2C` was tested, and the growth was 1.9% (active). With `CN(C)CCCn1c2c(c3cnccc3c1=O)C(=O)c1ccccc1-2` the growth was 3.16% (active). `O=C(NNc1nc2cc(F)ccc2n2c(CN3CCOCC3)ccc12)c1ccccc1` was tested, and the growth was 12.2% (inactive). `CCOC(=O)C/C(=N\Nc1cc(=O)[nH]c2ccc(OC)cc12)C(=O)OCC` was tested, and the growth was 99.2% (inactive). For `COc1ccc(/C=C(/C(=O)N2CCNCC2)c2cc(OC)c(OC)c(OC)c2)cc1O`, the growth was 21.3% (inactive). `COC(=O)[C@]1(C)CCC[C@]2(C)[C@H]3C[C@@H]4[C@H]5[C@@H]6CC/C(=N\OCC/C(N)=N/O)[C@H]5[C@@]3(CC[C@H]21)CC4(C(C)C)O6` was tested, and the growth was 76% (inactive). `CC/C(=C(\c1ccc(Cl)cc1)c1ccc(OCCN2CCCCC2)cc1)c1ccc(O)cc1` was tested, and the growth was 17.5% (inactive). For `CCN(CC)CCOc1ccc(/C(=C(\C)Cc2ccc(OC)cc2)c2ccc(OC(=O)NCc3ccccc3)cc2)cc1`, the growth was 63.4% (inactive). In the case of `O=[N+]([O-])c1c(O)c(Cl)cc(Cl)c1Cl`, the growth is reported as 112% (inactive). In the case of `C=CC(=O)Nc1cccc(Oc2nccc(Nc3nnc(-c4ccc(Br)cc4)s3)n2)c1`, the growth is reported as 100% (inactive). In the case of `O=S(=O)(Nc1ccc2ccccc2c1)c1ccc(-c2cnc(C3CC3)o2)cc1`, the growth is reported as 24.7% (inactive). For `CCCCCc1ccc(S(=O)(=O)Nc2ccc3nc(N)oc3c2)cc1`, the growth was 64.1% (inactive). For `C=CCN=c1sc(-c2ccc3ccccc3c2)cn1NC(=O)c1cc2ccc1CCc1ccc(cc1)CC2`, the growth was 56.6% (inactive). With `c1cc(OCCN2CCCCCC2)ccc1CNc1ccc2nc(CCC3CCCCC3)[nH]c2c1` the growth was 65.6% (inactive). In the case of `CC1=C2CC/C(C)=C/CC[C@]3(C)O[C@H]3CC/C(C)=C/[C@H]2OC1`, the growth is reported as 120% (inactive). `COc1ccc(C(O)c2cc3c(N)c(C(=O)Nc4cccc5ccccc45)sc3nc2C)cc1` (stereo not given) was tested, and the growth was -6.56% (active). In the case of `CCOc1ncc([N+](=O)[O-])c(OCC)n1`, the growth is reported as 117% (inactive). In the case of `COc1ccc(C2[C@@H](Cl)C(=O)N2c2cc(OC)c(OC)c(OC)c2)cc1Cl` (stereo not given in full), the growth is reported as 16.3% (inactive). In the case of `CS(=O)(=O)c1ccc(-c2nc3ccccc3n2CC(=O)N/N=C/c2ccccc2)cc1`, the growth is reported as 107% (inactive). In the case of `CN1CCN(c2ccc(NC3=CC(=O)c4ncncc4C3=O)cc2)CC1`, the growth is reported as -75.9% (active). `Cn1c(=O)[nH]c(=O)c2nc3c(nc21)-c1ccccc1C3=O` was tested, and the growth was 103% (inactive). With `COc1ccc(-c2cc(C(=O)N3N=C(c4ccc(N)cc4)CC3c3ccc(Cl)cc3)c3cc(OC)ccc3n2)cc1` (stereo not given) the growth was 52.3% (inactive). In the case of `O=c1cc(CP(=O)(O)O)c2cc(O)c(-c3ccccc3)cc2o1`, the growth is reported as 105% (inactive). `O=C1c2cccnc2C(=O)c2c1c(C(=O)OCCc1ccccn1)c1ccccn21` was tested, and the growth was 4.35% (active). In the case of `Cc1cc(C(=O)CCCC(=O)c2cc(C)c(O)c(C)c2)cc(C)c1O`, the growth is reported as 102% (inactive).
